# Measurements as given in PubChem BioAssay (EPA / NIEHS).
# Values joined by “and” are separate entries in the source; they are usually repeats but may differ in a detail not shown here. Equal entries are not always repeated. Inconclusive results are not listed. The source holds several records for some structures; these can differ, active in one and inactive in another. Active and inactive are the calls of the source. Rule for the calls, unless noted: active = hit-call score of the fitted dose curve at least 0.9, where 1 is the maximum; inconclusive = response in the unintended direction; inactive = score below 0.9.
# Assays:
# [1] = biological target: Cellular tumor antigen p53 (Homo sapiens) (UniProt P04637); assay: TOX21_p53_BLA_p5_ratio: Tox21 HCT-116 p53 Agonism Beta-lactamase Assay, Ratio, Phase 5 (AID 2283599)
# Chain of Cellular tumor antigen p53 (Homo sapiens) (P04637 whole entry, looked up): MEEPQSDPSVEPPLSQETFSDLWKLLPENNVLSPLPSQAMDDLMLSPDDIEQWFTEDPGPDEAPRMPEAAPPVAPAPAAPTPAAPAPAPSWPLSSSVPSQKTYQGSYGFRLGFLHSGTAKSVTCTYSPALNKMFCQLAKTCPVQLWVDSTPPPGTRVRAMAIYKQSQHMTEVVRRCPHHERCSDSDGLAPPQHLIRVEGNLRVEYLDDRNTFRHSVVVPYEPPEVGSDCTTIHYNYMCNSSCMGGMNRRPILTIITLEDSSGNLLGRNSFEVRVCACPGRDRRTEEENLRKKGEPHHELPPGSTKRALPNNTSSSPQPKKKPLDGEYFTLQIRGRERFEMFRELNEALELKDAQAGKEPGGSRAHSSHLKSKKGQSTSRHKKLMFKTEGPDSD
# Procedure, shortened: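 HCT-116 p53-bla cells (4000/well) plated 5 h, dosed with compound (217-fold DMSO dilution) for 16 h at 37 C; CCF4-AM substrate 2 h at room temperature. Activity is the 460/530 nm emission ratio (405 nm excitation), fitted in gain-of-signal direction versus DMSO.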
# [2] = TOX21_p53_BLA_p5_viability: Viability Assessment in the Tox21 HCT-116 p53 Agonism Beta-lactamase Assay, Phase 5 (AID 2283600)
# Procedure, shortened: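 ATP luminescence (CellTiter-Glo, 30 min, RT) served as the viability read-out, with loss of signal indicating cytotoxicity. Compounds in DMSO were pinned at a 217-fold dilution onto 4000 cells/well and incubated 16 h, 37C.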
# [3] = biological target: Cellular tumor antigen p53 (Homo sapiens) (UniProt P04637); assay: TOX21_p53_BLA_p4_ratio: Tox21 HCT-116 p53 Agonism Beta-lactamase Assay, Ratio, Phase 4 (AID 2283601)
# Procedure, shortened: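 HCT-116 p53 beta-lactamase reporter cells (4000/well) preincubated 5 h, then compound (217-fold dilution of DMSO stock) for 16 h at 37C. CCF4-AM substrate added 2 h at room temperature; 460/530 nm emission ratio fitted upward versus DMSO.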
# [4] = Tanguay_ZF_120hpf_MORT_legacy: (Legacy) Oregon State University Tanguay Lab 120 Hour Post-fertilization zebrafish Assay for Mortality (AID 2283633);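 for AC50: fitted as increase in binary mortality versus DMSO negative control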
# Procedure, shortened: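 Brightfield scoring of embryo death (binary) at 24 and 120 hpf; static exposure 6–120 hpf, 28C, sealed and foil-covered. Pronase-dechorionated 5D wild-type larvae, single embryo per well. DMSO 0.64% v/v; trimethyltin chloride 5uM positive control.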
# [5] = Tanguay_ZF_120hpf_YSE_legacy: (Legacy) Oregon State University Tanguay Lab 120 Hour Post-fertilization zebrafish Assay for Yolk Sac Edema (AID 2283634);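 for AC50: actives raise the incidence of yolk sac edema above the DMSO baseline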
# Procedure, shortened: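 Binary brightfield scoring of yolk sac edema at 120 hpf; DMSO baseline, gain-of-signal fitting. Dechorionated 5D larvae, one per well, static exposure 6–120 hpf, 28C, 0.64% DMSO. Dead embryos not scored.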
# [6] = Tanguay_ZF_120hpf_EYE_legacy: (Legacy) Oregon State University Tanguay Lab 120 Hour Post-fertilization zebrafish Assay for Eye Malformation (AID 2283636);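 note: binary presence or absence of eye malformation scored by brightfield in 120 hpf larvae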
# Procedure, shortened: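 5D wild-type embryos, pronase-dechorionated at 4 hpf; static exposure 6–120 hpf, 28C, dark; DMSO 0.64% final; 5uM trimethyltin chloride positive control. Binary eye-defect scoring at 120 hpf; dead embryos not scored.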
# [7] = Tanguay_ZF_120hpf_SNOU_legacy: (Legacy) Oregon State University Tanguay Lab 120 Hour Post-fertilization zebrafish Assay for Snout Malformation (AID 2283637)
# Procedure, shortened: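 Binary brightfield scoring of snout malformation at 120 hpf. Dechorionated 5D wild-type embryos, one per well, static exposure from 6 hpf at 28C, sealed and dark; final DMSO 0.64% (vol/vol), DMSO as baseline; 5uM trimethyltin chloride positive control.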
# [8] = Tanguay_ZF_120hpf_OTIC_legacy: (Legacy) Oregon State University Tanguay Lab 120 Hour Post-fertilization zebrafish Assay for Otic Vesicle Malformation (AID 2283639)
# Procedure, shortened: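 Binary scoring of otic vesicle defects at 120 hpf in zebrafish (Tropical 5D) held under static exposure at 28C, sealed and shaded, with final DMSO 0.64%. Embryos dying by 24 or 120 hpf excluded; fitted positively against DMSO.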
# [9] = Tanguay_ZF_120hpf_PE_legacy: (Legacy) Oregon State University Tanguay Lab 120 Hour Post-fertilization zebrafish Assay for Pericardial Edema (AID 2283640);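 for AC50: potency for increased incidence of pericardial edema versus DMSO baseline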
# Procedure, shortened: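 Static waterborne exposure, 5D wild-type embryos, 28C, to 120 hpf; final DMSO 0.64% (vol/vol). Binary PE call at 120 hpf by brightfield; fitted upward vs DMSO baseline. 5uM trimethyltin chloride as positive control.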
# [10] = Tanguay_ZF_120hpf_BRAI_legacy: (Legacy) Oregon State University Tanguay Lab 120 Hour Post-fertilization zebrafish Assay for Brain Malformation (AID 2283641)
# Procedure, shortened: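 Read-out: binary brain morphology call at 120 hpf (brightfield), fitted in gain-of-signal direction vs DMSO. Wild-type Tropical 5D embryos, static exposure, 28C, 0.64% DMSO final; 5uM trimethyltin chloride as positive control.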
# [11] = Tanguay_ZF_120hpf_SOMI_legacy: (Legacy) Oregon State University Tanguay Lab 120 Hour Post-fertilization zebrafish Assay for Somite Malformation (AID 2283647)
# Procedure, shortened: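 Binary brightfield scoring of somite defects at 120 hpf in 5D wild-type larvae; one dechorionated embryo per well, static exposure from 6 hpf, 28C, sealed and dark. Final DMSO 0.64%; trimethyltin chloride 5uM positive control.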
# [12] = Tanguay_ZF_120hpf_PFIN_legacy: (Legacy) Oregon State University Tanguay Lab 120 Hour Post-fertilization zebrafish Assay for Pectoral Fin Malformation (AID 2283648);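 note: each larva judged yes or no for fin defect by brightfield with dead larvae skipped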
# Procedure, shortened: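 Binary pectoral fin malformation call at 120 hpf by brightfield microscopy; 5D wild-type zebrafish, chorion removed at 4 hpf, one embryo per well from 6 hpf, static exposure at 28C; DMSO (0.64% final) as baseline.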
# [13] = Tanguay_ZF_120hpf_CFIN_legacy: (Legacy) Oregon State University Tanguay Lab 120 Hour Post-fertilization zebrafish Assay for Caudal Fin Malformation (AID 2283649)
# Procedure, shortened: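 Dechorionated 5D wild-type zebrafish, static exposure 6–120 hpf, 28C, sealed and dark, 0.64% v/v DMSO final. Binary fin-malformation call at 120 hpf, brightfield; gain of signal vs DMSO baseline.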
# [14] = Tanguay_ZF_120hpf_PIG_legacy: (Legacy) Oregon State University Tanguay Lab 120 Hour Post-fertilization zebrafish Assay for Pigmentation Malformation (AID 2283650);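 note: dechorionated Tropical 5D zebrafish embryos exposed singly from 6 to 120 hpf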
# Procedure, shortened: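 Brightfield scoring of pigmentation malformation at 120 hpf, recorded as binary present/absent per larva. Exposure: dechorionated 5D wild-type embryos, one per well, static from 6 hpf at 28C, final DMSO 0.64% (vol/vol). Dead embryos not scored.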
# [15] = Tanguay_ZF_120hpf_CIRC_legacy: (Legacy) Oregon State University Tanguay Lab 120 Hour Post-fertilization zebrafish Assay for Circulatory Malformation (AID 2283651)
# Procedure, shortened: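 Binary circulatory malformation call at 120 hpf by brightfield imaging of zebrafish larvae; chorion removed at 4 hpf, static exposure from 6 hpf in sealed dark plates at 28C, final DMSO 0.64%; non-mortality endpoints skipped if embryo died.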
# [16] = Tanguay_ZF_120hpf_SWIM_legacy: (Legacy) Oregon State University Tanguay Lab 120 Hour Post-fertilization zebrafish Assay for Swim Bladder Malformation (AID 2283654);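 note: swim bladder malformation in each larva scored yes or no under brightfield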
# Procedure, shortened: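 Tropical 5D embryos dechorionated at 4 hpf; 1 embryo/well from 6 hpf; static, sealed, dark exposure at 28C until 120 hpf; final DMSO 0.64%; 5uM trimethyltin chloride positive control; swim bladder defect recorded yes/no; dead embryos not scored.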
# [17] = Tanguay_ZF_120hpf_AXIS_legacy: (Legacy) Oregon State University Tanguay Lab 120 Hour Post-fertilization zebrafish Assay for Body Axis Malformation (AID 2283635)
# Procedure, shortened: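 Embryos: 5D wild-type, pronase-dechorionated 4 hpf; static exposure 6–120 hpf, 28C, sealed, dark, 1 embryo/well, 0.64% DMSO. 120 hpf axis malformation scored present/absent; dead embryos excluded. Analysed as gain of signal vs DMSO.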
# [18] = Tanguay_ZF_120hpf_JAW_legacy: (Legacy) Oregon State University Tanguay Lab 120 Hour Post-fertilization zebrafish Assay for Jaw Malformation (AID 2283638)
# Procedure, shortened: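 Binary jaw-malformation calls at 120 hpf by brightfield imaging; DMSO (0.64% v/v) = baseline. Embryos: 5D wild-type, pronase-dechorionated, one per well from 6 hpf, static exposure, 28C, sealed, dark.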
# [19] = read-out: solute carrier (SLC22A6), SLC22A6 (gene 9356); assay: LTEA_HepaRG_SLC22A6: Life Technologies and Expression Analysis (LTEA) Assay for solute carrier (SLC22A6) using HepaRG (AID 2283653; active = hit-call score of the fitted dose curve at least 0.9, where 1 is the maximum; inactive = score below 0.9); conditions: mRNA level, 48 h; actives raise or lower the signal
# Procedure, shortened: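 HepaRG, human liver line; 48 h chemical exposure; 8-pt half-log series from 100 uM in 0.5% DMSO, duplicate wells. Readout: TaqMan qRT-PCR of SLC22A6 mRNA, housekeeping-normalised; bidirectional curve fit vs DMSO baseline.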
smiles,measurement,setting,value
NC(=O)N1C(=O)C(C(=O)c2cc(Cl)cs2)c2cc(F)c(Cl)cc21 (configuration not stated),AC50,[1],7.17 µM (active)
same,outcome,[2],inactive
same,AC50,[3],14 µM (active)
same,AC50,[4],1.44 µM (active)
same,outcome,[5],inactive
same,outcome,[6],inactive
same,outcome,[7],inactive
same,outcome,[8],inactive
same,outcome,[9],inactive
same,outcome,[10],inactive
same,outcome,[11],inactive
same,outcome,[12],inactive
same,outcome,[13],inactive
same,outcome,[14],inactive
same,outcome,[15],inactive
same,outcome,[16],inactive
CCC(C)(C)C1CCC(O)CC1 (configuration not stated),outcome,[1],inactive
same,outcome,[2],inactive
same,outcome,[3],inactive
same,outcome,[4],inactive
same,outcome,[5],inactive
same,outcome,[17],inactive
same,outcome,[6],inactive
same,outcome,[7],inactive
same,outcome,[18],inactive
same,outcome,[8],inactive
same,outcome,[9],inactive
same,outcome,[10],inactive
same,outcome,[11],inactive
same,outcome,[12],inactive
same,outcome,[13],inactive
same,outcome,[14],inactive
same,outcome,[16],inactive
CC(C)(C)c1ccc(O)c(C(C)(C)C)c1,AC50,[1],57.1 µM (active) and 60.2 µM (active)
same,AC50,[2],42.7 µM (active)
same,outcome,[2],inactive
same,AC50,[3],72.4 µM (active)
same,outcome,[3],inactive
same,outcome,[4],inactive
same,outcome,[5],inactive
same,outcome,[6],inactive
same,outcome,[7],inactive
same,outcome,[8],inactive
same,outcome,[9],inactive
same,outcome,[10],inactive
same,outcome,[11],inactive
same,outcome,[12],inactive
same,outcome,[13],inactive
same,outcome,[14],inactive
same,outcome,[16],inactive
CCCCCCCCCCCCN1CCCC1=O,AC50,[1],63.2 µM (active)
same,AC50,[2],45.3 µM (active)
same,outcome,[3],inactive
same,AC50,[4],27.6 µM (active)
same,AC50,[5],47.3 µM (active)
same,outcome,[6],inactive
same,outcome,[7],inactive
same,outcome,[8],inactive
same,AC50,[9],35.8 µM (active)
same,outcome,[10],inactive
same,outcome,[11],inactive
same,outcome,[12],inactive
same,AC50,[13],41 µM (active)
same,outcome,[14],inactive
same,outcome,[16],inactive
CC(O)CO (configuration not stated),outcome,[1],inactive
same,outcome,[2],inactive
same,outcome,[3],inactive
same,outcome,[4],inactive
same,outcome,[5],inactive
same,outcome,[6],inactive
same,outcome,[7],inactive
same,outcome,[8],inactive
same,outcome,[9],inactive
same,outcome,[10],inactive
same,outcome,[11],inactive
same,outcome,[12],inactive
same,outcome,[13],inactive
same,outcome,[14],inactive
same,outcome,[15],inactive
same,outcome,[19],inactive
Nc1cccc2c(N)cccc12,outcome,[1],inactive
same,outcome,[2],inactive
same,outcome,[3],inactive
same,outcome,[4],inactive
same,outcome,[5],inactive
same,outcome,[6],inactive
same,outcome,[7],inactive
same,outcome,[18],inactive
same,outcome,[8],inactive
same,outcome,[9],inactive
same,outcome,[10],inactive
same,outcome,[11],inactive
same,outcome,[12],inactive
same,outcome,[13],inactive
same,outcome,[14],inactive
same,outcome,[16],inactive
CCCCCCCCC(=O)O,outcome,[1],inactive
same,outcome,[2],inactive
same,outcome,[3],inactive
same,outcome,[4],inactive
same,outcome,[5],inactive
same,outcome,[6],inactive
same,outcome,[7],inactive
same,outcome,[8],inactive
same,outcome,[9],inactive
same,outcome,[10],inactive
same,outcome,[11],inactive
same,outcome,[12],inactive
same,outcome,[13],inactive
same,outcome,[14],inactive
same,outcome,[16],inactive
